# Data from the supplement of paper PMC3334620.
# Whole data set: some 33,000 sequences, median “E-score (-0.5 to 0.5)” near -0.021, cut for the highest 2% near 0.32. This is one part of a sample in which the highest values are shown more often than they occur.
# Target: T1, Zap1 (UniProt P47043)
# T1 sequence: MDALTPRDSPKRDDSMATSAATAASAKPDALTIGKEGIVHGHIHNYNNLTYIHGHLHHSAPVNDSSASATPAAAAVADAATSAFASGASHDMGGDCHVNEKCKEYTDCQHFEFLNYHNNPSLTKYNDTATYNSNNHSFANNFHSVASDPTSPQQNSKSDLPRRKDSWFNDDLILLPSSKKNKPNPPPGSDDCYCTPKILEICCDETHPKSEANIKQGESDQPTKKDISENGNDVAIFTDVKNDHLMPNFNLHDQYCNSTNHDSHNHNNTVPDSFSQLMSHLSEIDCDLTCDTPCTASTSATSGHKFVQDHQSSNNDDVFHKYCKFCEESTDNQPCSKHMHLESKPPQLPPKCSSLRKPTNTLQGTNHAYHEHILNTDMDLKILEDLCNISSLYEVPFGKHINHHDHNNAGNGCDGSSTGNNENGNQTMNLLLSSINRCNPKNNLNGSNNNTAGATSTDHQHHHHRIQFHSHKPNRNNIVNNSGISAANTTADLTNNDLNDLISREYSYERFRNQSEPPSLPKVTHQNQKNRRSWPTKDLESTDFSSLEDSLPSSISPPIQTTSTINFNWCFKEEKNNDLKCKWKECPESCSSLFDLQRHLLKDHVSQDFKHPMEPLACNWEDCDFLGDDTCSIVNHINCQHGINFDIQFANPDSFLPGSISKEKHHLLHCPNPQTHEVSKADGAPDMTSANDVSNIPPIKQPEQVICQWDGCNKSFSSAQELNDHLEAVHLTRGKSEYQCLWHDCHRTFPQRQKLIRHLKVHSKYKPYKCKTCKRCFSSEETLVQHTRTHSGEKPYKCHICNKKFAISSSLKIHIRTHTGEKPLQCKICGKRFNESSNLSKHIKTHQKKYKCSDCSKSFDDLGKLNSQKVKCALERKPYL
# Experiment: PBM E-score (8-mer binding enrichment) (E-score (-0.5 to 0.5)); higher = stronger / more preferred TF binding
# Details: protein concentration: 200 nM; construct: GST-full length
# Experimental: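 Universal 'all 10-mer' protein binding microarrays (Agilent AMADID 015681) probed with GST-tagged S. cerevisiae TFs (full-length or DBD) made by in vitro transcription/translation (PURExpress), about 100-200 nM. Bound TF was detected with fluorescent anti-GST. Each ungapped 8-mer (which stands for itself and its reverse complement) is scored by the PBM enrichment score (E-score), a modified Wilcoxon-Mann-Whitney statistic from -0.5 to +0.5, computed with the Universal PBM Analysis Suite. Scale: above 0.35 generally sequence-specific binding.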
row,Sequence,PBM E-score
1,CTGATTCA,-0.158
2,ATTAACAG,-0.102
3,GATAACGC,-0.11
4,AGGTTACA,0.453
5,AGAACCAG,0.0863
6,CTAGGGTC,0.309
7,ACAGTATG,0.0365
8,CTTCAAAA,0.0592
9,CGTCATTA,-0.145
10,ACTCGAGG,0.0452
11,AACCGGGT,0.319
12,GCCCTCCA,-0.0877
13,GAGCTAGC,-0.179
14,CCGGCCTC,-0.0295
15,GGGTACAA,0.345
16,AGGGTAAG,0.373
17,ACCCTGGC,0.183
18,ACCCCCTG,-0.07
19,ACCCCTAT,0.324
20,ATTAATAA,0.21
21,AGACCCTG,0.253
22,ACTCGCAA,0.0584

row,Sequence,PBM E-score
1,AATGTCGT,-0.0154
2,TCCTACCA,-0.13
3,CGTTACGA,0.121
4,AACTTAAC,0.244
5,CTCCAGAC,-0.165
6,GACCCTCA,0.189
7,AAAGGGTT,0.396
8,CCATGACG,0.0693
9,GGAGGCAA,-0.188
10,GACCAGTA,0.0618
11,CCTTGACG,0.115
12,AAGTTCAC,-0.108
13,ACCACTAC,0.182
14,GAGGTACC,0.432
15,AGGGTGAG,-0.118
16,CGCAACCA,0.283
17,CTGTAACC,0.463
18,ACTGGGAG,-0.25
19,AGTTAACA,0.117
20,CCGGTACG,-0.136
21,AGCAAGCG,-0.192
22,AAAGGGTA,0.415

row,Sequence,PBM E-score
1,GACCACAA,0.185
2,TCCACCCA,-0.233
3,ACATCTGG,0.0376
4,GCGGTTCC,0.217
5,CAGGGGTC,0.321
6,CAAAGGTC,0.314
7,ACTCTCGG,0.0208
8,GAGAGCTA,-0.305
9,CCTTATAC,0.0827
10,ACGATATC,0.0333
11,GCCTTTTA,0.0912
12,CTCGCGAC,0.0966
13,GGTACTCA,0.329
14,AGGGTAGG,0.32
15,ATGACCCA,0.397
16,GGCCTTCA,0.167
17,CGATGCCG,-0.11
18,ACGTTGAG,-0.0801
19,AGGTAACT,0.237
20,CCTATAGC,-0.0148
21,CCCTGCCA,-0.00313
22,AAGACCAC,0.0451

row,Sequence,PBM E-score
1,AGGGTCGG,0.126
2,GGTTAGTA,0.325
3,AGTTGTTA,0.161
4,CCGGGCGC,-0.315
5,CTCGTAAG,0.215
6,ACTCATGC,-0.147
7,AACCAGAT,0.142
8,CCGTCCTC,-0.191
9,CCACCCTC,0.358
10,CAGGGGAG,-0.0274
11,GACCCTTA,0.376
12,AGTTATAA,0.193
13,AAATAACA,0.0357
14,AACCCCTT,0.38
15,CGGTAACG,0.0507
16,ACGGTTAT,0.414
17,ACCCCATG,0.255
18,ATCGACCG,-0.132
19,AAAGGTAA,0.361
20,GACCTATA,0.295
